Pf apPOL inh – Pf-apPOL DNA polymerase inhibition | Recombinant Pf-apPOL, molecular beacon fluorescence, 1.5 h | inhibition, % at 10 µM | 210,000 compounds, 0.25% hits | AID 1794808
mHTT-CaM PPI inh – disrupts binding of mutant huntingtin to calmodulin; P42858; AlphaScreen His-mHTT/GST-CaM binding, luminescence; inhibition, % at 15 µM; 190,000 compounds, 3.6% hits; AID 1671202;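 also: 0% = both proteins with DMSO and 100% = one protein alone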
* hit, by the source's call; / = no result given; ! = a repeat was not active. The entries come from a sample that favours hits as a whole. Rule as the data show it: active = inhibition above about 50%; inactive = the rest.

SMILES	Pf apPOL inh	mHTT-CaM PPI inh
COc1cccc(C2C3=C(CC(C)(C)CC3=O)Nc3nc(-c4cccc(Cl)c4)nn32)c1 (stereo unspecified)	-2	1
CCOC(=O)C1CCN(C(=O)C2CCN(c3nnc(-c4ccccc4)o3)CC2)CC1	0	0
NS(=O)(=O)c1ccc(Sc2ccc(Cl)c(Cl)c2)c([N+](=O)[O-])c1	-8	/
O=[N+]([O-])c1ccc(NN=Cc2ccccc2)c([N+](=O)[O-])c1	-5	/
COc1cccc(C2N(c3ccccn3)C(=O)C3CCCN32)c1OC (stereo unspecified)	-2	-3
CCOc1ccccc1C(=O)Nc1cc(C)ccn1	-2	-16
Cc1cccc(N(CC(=O)Nc2ccc(F)cc2)S(=O)(=O)c2ccccc2)c1C	32	100*
CCc1cc2c(=O)c(-c3nc4ccccc4n3C)c(C(C)(C)C)oc2cc1O	3	-6
Cc1ccccc1C(=O)N1CCc2c(c(-c3nc(-c4ccccc4)no3)nn2C)C1	1	-1
O=C1[C@H]2CCC=C[C@H]2[C@H](c2ccccc2Br)N1Cc1ccccc1	8	46
CCOC(=O)C(=O)N1CCN(c2ncnc3c2nnn3C)CC1	-3	-14
Cc1sc2nc(C)n(Cc3ccc(C(F)(F)F)cc3)c(=O)c2c1C	-3	88*
O=C(Cn1ncccc1=O)NCCNC(=O)c1ccc(NC(=O)C2CC2)cc1	-9	-21
COc1cc2c(cc1OC)C(COc1ccc(F)cc1)N(C(=O)C1CC1)CC2 (stereo unspecified)	-7	27
COc1ccc(NC(=O)C2CC(=O)N(CCc3c[nH]c4ccc(C)cc34)C2)cc1 (stereo unspecified)	-2	36
O=C(COc1cccc(Cl)c1)NCc1ccco1	-20	-4
Cn1nc(C(=O)NCc2ccc(F)cc2)c2c1CCN(C(=O)c1ccc(Cl)cc1)C2	-13	-10
O=C(NCCc1cccs1)c1cccc(N2CCNC(c3ccccc3)C2)n1 (stereo unspecified)	34	87*
COc1ccccc1NC(=O)c1c(NCc2ccccn2)sc2c1CCC(C)C2 (stereo unspecified)	-16	46
Cc1ccc2nc3c(cc(C(=O)NCc4ccco4)c(=N)n3Cc3ccco3)c(=O)n2c1	-5	66*
COC(CNC(=O)c1ccc(N2CCc3ccccc32)c([N+](=O)[O-])c1)OC	-4	58*
COc1ccc(-c2c(C)oc3cc(O)ccc3c2=O)cc1OC	-5	3
O=C(Nc1nnc(COc2ccccc2)o1)c1cc(Cl)sc1Cl	-257	56*
Nc1ccc(-c2nc3ccccc3n2CCOc2ccccc2)cc1	11	37
Cc1ccc(Cl)cc1NC(=O)N1CC2CCCN2c2ccccc21 (stereo unspecified)	-3	32
SMILES	Pf apPOL inh	mHTT-CaM PPI inh
CC1=NN(c2ccccc2)C(=O)/C1=C/c1ccc(N(C)C)c(Br)c1	3	65*
COCCc1nc(C2CCCN(Cc3cccs3)C2)n[nH]1 (stereo unspecified)	-2	-2
O=C(Nc1ccc(Nc2cc(-n3cccn3)ncn2)cc1)c1ccco1	-31	100*
CC(=O)Oc1ccccc1C=C1SC(=S)N(CC(=O)O)C1=O	-2	11
Cc1nc2sccn2c1-c1csc(Nc2ccc([N+](=O)[O-])cc2)n1	-1	10
c1coc(CNc2ccc3c(c2)OCO3)c1	2	71*
CCCC1c2cccn2CCN1C(=O)Nc1ccc(F)c(Cl)c1 (stereo unspecified)	-2	83*
Cc1cc2[nH]c(C(=O)Nc3c(F)cccc3F)c(CN3CCCC3)c2s1	3	56*
Cc1ccc(OC(=O)OCC(C)C)cc1	0	-3
COc1ccc(-c2ccc(=O)n(CCNC(=O)c3ccc(-n4nc(C)cc4C)nn3)n2)cc1	-1	6
CCCC(C(=O)O)N1C(=O)C(=Cc2ccccc2OC)SC1=S (stereo unspecified)	-60	60*
COc1ccccc1C(=O)N1CCN=C1N1CCN(c2cccc(Cl)c2)CC1	0	48
COc1cc(/C=C2/C(=O)N(c3ccccc3)N=C2C)c([N+](=O)[O-])cc1OC	-5	0
CC1=Nc2ccccc2C1=Cc1c(O)n(-c2cccc(Br)c2)c(=O)[nH]c1=O	-2	96*
O=C(CCSc1ccc(Cl)cc1)Nc1nnc(COc2ccccc2)o1	-34	-2
Cc1cccc(C2=NN(c3ccc(Br)cc3)[C@@H](C(=O)N3CCOC3=O)[C@@H]2c2ccc([N+](=O)[O-])cc2)c1	-10	50*
CCOC(=O)N1CCC2(CC1)N=C(c1ccccc1)CC(c1cc(Cl)ccc1O)N2 (stereo unspecified)	-3	35
COc1ccccc1C1CC(c2ccc(F)cc2)Nc2nc(N)nn21 (stereo unspecified)	-3	62*
O=C(Cn1c(NCCCO)nc2ccccc21)c1ccc(Cl)c(Cl)c1	-5	20
COc1ccc(-c2cnnn2-c2ccc(NC(=O)/C=C/c3ccc4c(c3)OCO4)cc2)cc1OC	-1	15
COc1cc(/C=C2\C(=O)Nc3ccc(Br)cc32)cc(OC)c1O	-89	100*
CCCNS(=O)(=O)c1nc2nc(C)cc(C)n2n1	-10	-2
CCCC(=O)Nc1cc(-c2cc3ccccc3n2CC)[nH]n1	-2	7
COc1ccccc1N1CCN(C(=O)C2CC2)CC1	-1	-6
Cc1oc(C2CCN(C(=O)Cc3ccccc3F)CC2)nc1C(=O)N(C)C	-9	5
SMILES	Pf apPOL inh	mHTT-CaM PPI inh
O=C(COc1ccccc1)N1CCC(Cn2cnc3ccccc32)CC1	-5	-9
COc1ccc(Cl)cc1NC(=O)c1c(NCc2ccccn2)sc2c1CCCC2	-17	75*
CCOC(=O)N1CCC(NC(=O)c2cc(-c3cccs3)nn2C)CC1	-8	-10
CCCC12CN3CC(C)(CN(C1)C3c1cc(Br)ccc1O)C2=O (stereo unspecified)	10	-4
CC1(C(=O)NCc2cccc(F)c2)CCCN(C(=O)CSc2ccccc2)C1 (stereo unspecified)	-1	2
CN(C)CCN(C(=O)CCc1ccccc1)c1nc2c(Cl)cccc2s1	2	62*
Cc1cccc(NC(=O)N2CCC3(C2)Nc2cccnc2NC3=NCc2ccccc2)c1 (stereo unspecified)	-2	-1
CN(CC(=O)NC1CC1)S(=O)(=O)c1ccc(Cl)cc1	0	-3
O=C(NCCCc1ccccc1)C1(n2cccc2)CCCCC1	-6	51*
Cc1cc(OCC(=O)Nc2cccc(C(F)(F)F)c2)ccc1Cl	-1	-13
CCOc1ccc(C(c2c(C)[nH][nH]c2=O)c2c(C)[nH][nH]c2=O)cc1	3	12
N#Cc1ccc(/C=C2/SC(=Nc3ccccc3Cl)NC2=O)cc1	2	35
COc1cc2c(cc1OC)C(COc1cccc(C(F)(F)F)c1)N(C(=O)C(C)C)CC2 (stereo unspecified)	-1	96*
O=C(c1ccccc1)c1c(-c2ccccc2)csc1Nc1ccccc1	6	/
COc1cc(OC)c2c(-c3ccccc3)cc(=O)oc2c1C(CC(=O)N1CCCC1)c1ccc2c(c1)OCO2 (stereo unspecified)	1	69*
Cc1ccc(C2C(C#N)=C(N)Oc3c2sc2ccccc32)o1 (stereo unspecified)	7	86*
CCOC1=NC2Nc3ccc(Cl)cc3N(C)C2C1c1ccc([N+](=O)[O-])cc1 (stereo unspecified)	-2	54*

Compound activity from PubChem.
